Holding throughout (test): DAPPL (digital affinity profiling via proximity ligation, sequencing); 10 mM Tris-HCl pH 7.5, 50 mM NaCl, 1 mM DTT, 4% glycerol, room temperature, 30 min; GST-TFs on glutathione beads, 16-mer random dsDNA library, 0.1% formaldehyde crosslink after washing; high values mean tight binding
Holding throughout (conditions): protein: recombinant; tags: N-terminal GST; dsDNA, one strand shown

The target in experiment [1] is T1, ELK1 (Homo sapiens, UniProt P19419 1-428).
T1 sequence: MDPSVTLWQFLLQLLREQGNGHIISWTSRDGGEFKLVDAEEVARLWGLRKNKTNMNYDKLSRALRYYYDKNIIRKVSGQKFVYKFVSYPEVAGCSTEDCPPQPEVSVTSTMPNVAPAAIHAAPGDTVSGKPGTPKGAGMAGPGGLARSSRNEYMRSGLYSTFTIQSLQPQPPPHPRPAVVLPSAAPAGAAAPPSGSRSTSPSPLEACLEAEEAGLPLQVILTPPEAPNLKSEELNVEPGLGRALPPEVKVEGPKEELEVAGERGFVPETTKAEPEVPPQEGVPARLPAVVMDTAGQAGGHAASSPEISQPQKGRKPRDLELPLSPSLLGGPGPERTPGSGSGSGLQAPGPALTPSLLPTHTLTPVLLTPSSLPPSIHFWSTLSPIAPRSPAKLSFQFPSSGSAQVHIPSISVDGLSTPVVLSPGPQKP
In a few lines:
(§1)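 Sequencing on an Illumina NextSeq500 followed washing, crosslinking with 0.1% formaldehyde, proximity ligation (BsaI/T4 ligase, 1 h, 37 °C) and PCR amplification of pools that had been incubated for 30 min at room temperature with 200 nmole of a random double-stranded 16-mer DNA library in Tris/NaCl/DTT/glycerol buffer. Each pool held DNA-barcoded human transcription factors, expressed in yeast as GST fusions and captured on glutathione beads, plus a tag-only sample. Binding signal is a hexamer's read frequency for a factor divided by its frequency in the tag-only sample.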

The target in experiment [2] is T2, GABPA (Homo sapiens, UniProt Q06546 1-454).
T2 sequence: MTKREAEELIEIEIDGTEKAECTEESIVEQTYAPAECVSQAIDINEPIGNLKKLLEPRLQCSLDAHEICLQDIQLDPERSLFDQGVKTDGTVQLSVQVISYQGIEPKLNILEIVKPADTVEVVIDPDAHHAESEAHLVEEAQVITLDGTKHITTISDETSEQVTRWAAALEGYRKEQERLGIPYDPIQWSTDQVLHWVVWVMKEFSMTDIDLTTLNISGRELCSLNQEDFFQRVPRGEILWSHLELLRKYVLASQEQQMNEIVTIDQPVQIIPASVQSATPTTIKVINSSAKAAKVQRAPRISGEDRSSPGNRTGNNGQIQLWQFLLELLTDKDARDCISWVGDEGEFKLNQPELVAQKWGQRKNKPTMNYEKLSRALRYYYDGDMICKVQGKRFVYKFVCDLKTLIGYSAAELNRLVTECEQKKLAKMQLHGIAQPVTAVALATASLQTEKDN
In a few lines:
as §1

The target of experiment [3] is T3, ERG (Homo sapiens, UniProt P11308 1-479).
T3 sequence: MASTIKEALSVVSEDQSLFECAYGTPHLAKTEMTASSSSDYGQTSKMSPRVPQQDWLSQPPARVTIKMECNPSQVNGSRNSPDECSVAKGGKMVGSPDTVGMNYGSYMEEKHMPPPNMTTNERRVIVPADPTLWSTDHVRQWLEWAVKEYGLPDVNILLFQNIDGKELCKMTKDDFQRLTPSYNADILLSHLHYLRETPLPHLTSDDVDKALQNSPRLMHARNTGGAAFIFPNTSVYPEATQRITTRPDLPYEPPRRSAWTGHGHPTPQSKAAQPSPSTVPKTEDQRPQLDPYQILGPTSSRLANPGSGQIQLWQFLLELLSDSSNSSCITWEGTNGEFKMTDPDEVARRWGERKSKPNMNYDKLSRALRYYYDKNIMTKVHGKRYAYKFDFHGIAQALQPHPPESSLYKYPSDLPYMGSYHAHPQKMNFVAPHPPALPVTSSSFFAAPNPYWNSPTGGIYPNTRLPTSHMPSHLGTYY
The procedure, abridged: as §1

The target in experiment [4] is ELF1 (Homo sapiens, UniProt P32519 1-619). The procedure, abridged:
as §1

The target in experiment [5] is T4, EHF (Homo sapiens, UniProt Q9NZC4 1-300).
T4 sequence: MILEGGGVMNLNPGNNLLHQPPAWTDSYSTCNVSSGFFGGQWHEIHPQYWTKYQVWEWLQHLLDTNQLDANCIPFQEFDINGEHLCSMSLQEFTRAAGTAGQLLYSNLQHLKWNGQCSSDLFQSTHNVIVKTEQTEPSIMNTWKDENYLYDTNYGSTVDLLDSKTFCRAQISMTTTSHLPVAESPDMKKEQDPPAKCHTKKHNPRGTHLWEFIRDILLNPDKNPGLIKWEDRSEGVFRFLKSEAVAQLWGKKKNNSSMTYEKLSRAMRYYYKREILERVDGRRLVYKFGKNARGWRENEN
In a few lines:
as §1

In experiment [6] the target is SPIB (Homo sapiens, UniProt Q01892 1-262). In a few lines: as §1
For experiment [7], the target named is T5, ELK3 (Homo sapiens, UniProt P41970 1-407).
T5 sequence: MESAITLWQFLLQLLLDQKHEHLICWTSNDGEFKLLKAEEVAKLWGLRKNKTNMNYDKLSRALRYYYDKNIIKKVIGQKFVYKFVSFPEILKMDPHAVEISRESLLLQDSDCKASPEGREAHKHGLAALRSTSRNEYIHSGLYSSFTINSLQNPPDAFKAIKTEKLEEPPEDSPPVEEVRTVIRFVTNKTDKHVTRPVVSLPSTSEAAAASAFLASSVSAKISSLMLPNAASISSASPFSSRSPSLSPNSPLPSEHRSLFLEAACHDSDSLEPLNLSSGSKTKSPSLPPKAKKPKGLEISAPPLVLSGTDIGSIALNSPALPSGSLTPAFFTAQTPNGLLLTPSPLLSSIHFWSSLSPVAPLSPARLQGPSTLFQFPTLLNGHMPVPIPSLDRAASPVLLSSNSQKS
The procedure, abridged:
as §1

Experiment [8] addresses T6, SPIC (Homo sapiens, UniProt Q8N5J4 1-248).
T6 sequence: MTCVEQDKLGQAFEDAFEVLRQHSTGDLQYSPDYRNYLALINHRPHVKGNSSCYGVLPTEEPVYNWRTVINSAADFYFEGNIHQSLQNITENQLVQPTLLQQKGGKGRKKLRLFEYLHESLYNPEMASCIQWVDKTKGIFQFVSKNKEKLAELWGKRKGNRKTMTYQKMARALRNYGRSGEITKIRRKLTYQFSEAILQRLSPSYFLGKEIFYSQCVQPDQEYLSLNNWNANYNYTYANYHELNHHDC
In a few lines: as §1

Experiment [9] addresses ELF4 (Homo sapiens, UniProt Q99607 1-663). The procedure, abridged: as §1

Sequence of SPIB (Q01892 whole entry): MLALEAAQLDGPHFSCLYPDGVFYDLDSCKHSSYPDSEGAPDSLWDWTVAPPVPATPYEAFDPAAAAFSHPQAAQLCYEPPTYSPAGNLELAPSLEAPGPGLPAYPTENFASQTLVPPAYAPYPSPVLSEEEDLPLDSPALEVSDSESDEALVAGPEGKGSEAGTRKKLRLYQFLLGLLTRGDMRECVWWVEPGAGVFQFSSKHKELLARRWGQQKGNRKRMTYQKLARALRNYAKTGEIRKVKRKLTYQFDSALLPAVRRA
Sequence of ELF4 (Q99607 whole entry): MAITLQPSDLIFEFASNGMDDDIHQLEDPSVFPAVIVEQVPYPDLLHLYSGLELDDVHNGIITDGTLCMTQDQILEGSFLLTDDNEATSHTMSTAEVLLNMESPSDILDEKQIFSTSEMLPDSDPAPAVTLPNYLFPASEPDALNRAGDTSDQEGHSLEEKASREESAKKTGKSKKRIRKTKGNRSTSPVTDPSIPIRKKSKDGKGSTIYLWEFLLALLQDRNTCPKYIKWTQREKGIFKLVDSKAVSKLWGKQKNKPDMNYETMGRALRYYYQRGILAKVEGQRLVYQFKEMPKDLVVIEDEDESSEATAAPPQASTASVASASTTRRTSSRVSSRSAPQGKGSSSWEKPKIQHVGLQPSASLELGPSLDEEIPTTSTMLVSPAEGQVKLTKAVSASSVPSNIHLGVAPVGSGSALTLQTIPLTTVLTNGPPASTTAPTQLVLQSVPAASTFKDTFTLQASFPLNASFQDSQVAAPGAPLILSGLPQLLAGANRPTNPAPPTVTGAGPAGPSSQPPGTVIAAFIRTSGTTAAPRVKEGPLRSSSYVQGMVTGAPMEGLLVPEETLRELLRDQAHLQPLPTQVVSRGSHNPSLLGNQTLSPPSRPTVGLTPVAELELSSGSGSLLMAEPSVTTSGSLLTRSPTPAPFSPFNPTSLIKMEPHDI
Sequence of ELF1 (P32519 whole entry): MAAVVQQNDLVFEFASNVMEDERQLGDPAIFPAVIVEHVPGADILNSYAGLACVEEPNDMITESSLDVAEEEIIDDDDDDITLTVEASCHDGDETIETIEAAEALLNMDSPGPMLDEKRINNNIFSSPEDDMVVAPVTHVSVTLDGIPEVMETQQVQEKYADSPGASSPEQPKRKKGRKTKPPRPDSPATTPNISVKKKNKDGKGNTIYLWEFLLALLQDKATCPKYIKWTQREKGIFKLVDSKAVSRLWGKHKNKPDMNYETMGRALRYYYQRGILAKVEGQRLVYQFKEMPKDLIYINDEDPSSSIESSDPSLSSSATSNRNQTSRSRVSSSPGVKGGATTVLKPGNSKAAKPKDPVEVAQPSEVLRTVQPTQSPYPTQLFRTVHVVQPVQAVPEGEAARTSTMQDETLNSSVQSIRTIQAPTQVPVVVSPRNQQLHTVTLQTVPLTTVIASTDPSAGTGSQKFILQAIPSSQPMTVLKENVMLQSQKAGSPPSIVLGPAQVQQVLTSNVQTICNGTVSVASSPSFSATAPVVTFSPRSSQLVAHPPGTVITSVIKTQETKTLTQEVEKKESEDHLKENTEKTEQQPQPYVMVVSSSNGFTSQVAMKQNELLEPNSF

Consider CGTTTA, for which the binding signal was 1.08 fold enrichment (6-mer frequency, TF over GST control) in [1]; 1.13 fold enrichment (6-mer frequency, TF over GST control) in experiment [2]; 1.05 fold enrichment (6-mer frequency, TF over GST control) in experiment [3]; 1.06 fold enrichment (6-mer frequency, TF over GST control) in experiment [4]; 1.06 fold enrichment (6-mer frequency, TF over GST control) in experiment [5]; 1.11 fold enrichment (6-mer frequency, TF over GST control) in experiment [6]. Besides, the binding signal was 1.12 fold enrichment (6-mer frequency, TF over GST control) in [7]; 1.03 fold enrichment (6-mer frequency, TF over GST control) in [8]; 1.07 fold enrichment (6-mer frequency, TF over GST control) in experiment [9].
